Inconclusive results are not listed. Activity calls are given as the source filed them. Calls follow the shape of the dose curve; as a rule, active = well fitted curve in the direction sought with a large enough effect; inconclusive = small, poorly fitted or top-dose-only effect, or another doubt; inactive = no such curve, though single readings can be large; an effect the other way counts as inactive or inconclusive. *1 amine or outer side, *2 acyl side, *3 side chain or, on linkers, in order; H or OH if unused. Where a SMILES comes first, the peptide text is derived from it. [ ]: non-standard residue; d: D form. X13 = O=C(C(CC(O)CO)O[*:1])[*:2]; NMeV = CN[CH](C(=O)O)C(C)C; NMeA = CN[CH](C)C(=O)O; βAla = NCCC(=O)O
What was measured:
[1] = P-glycoprotein substrates identified in KB-8-5-11 adenocarcinoma cell line, qHTS therapeutic library screen (AID 1346987); also: nearly all actives have a fitted effect of over 65% in size
Method in brief: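 In this qHTS, P-gp-rich KB-8-5-11 cells received library compounds across a concentration range. Viability was quantified by luminescence after 72 h at 37 degree C.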

[2] = test system: Zika virus NS2B-NS3 protease (unlinked complex); experiment: Primary screen GU Rhodamine qHTS for Zika virus inhibitors: Unlinked NS2B-NS3 protease assay (AID 1347159); also: nearly all actives have a fitted effect of over 60% in size
Method in brief: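 Enzyme 25 nM in Tris-HCl pH 8.0 + 0.01% Tween 20; compounds up to 114 microM, 15 min RT dark; + Rhod110 substrate 1.5 microM; read t0 and 15 min; delta fluorescence → % inhibition → 4-parameter Hill fit.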

[3] = test system: Zika virus NS2B-NS3 protease (linked construct); experiment: Primary screen NINDS Rhodamine qHTS for Zika virus inhibitors (AID 1347160); also: nearly all actives have a fitted effect of over 55% in size
Method in brief: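 Enzyme (25 nM, linked NS2B-NS3) was preincubated 15 min with compound in 10 mM Tris-HCl pH 8.0, 0.01% Tween 20. Rhodamine110 substrate (1.5 microM) was then added and fluorescence read at start and after 15 min.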

Measured: Potency

COc1cc(O)cc2c1C(=O)OC(C)C2 (stereo not given)
inactive: [1] | [2] | [3]

CN(C)CCC[C@]1(c2ccc(F)cc2)OCc2cc(C#N)ccc21
inactive: [1] | [2] | [3]

CCC(C)C1NC(=O)C2CCCN2C(=O)C(CC(O)CO)OC(=O)CCNC(=O)C(C)N(C)C(=O)C(C(C)C)N(C)C1=O (stereo not given) (cyclo([X13]PI[NMeV][NMeA][βAla]); configuration not given here)
inactive: [1] | [2] | [3]

OC[C@H]1O[C@@H](Oc2cc(O)cc(-c3cc4ccc(O[C@@H]5O[C@H](CO)[C@@H](O)[C@H](O)[C@H]5O)cc4o3)c2)[C@H](O)[C@@H](O)[C@@H]1O
inactive: [1] | [2] | [3]

CC(=O)OC1C(O)C(C)(O)C(/C=C/C(=O)O)C2(C)CCCC(C)(C)C12 (stereo not given)
inactive: [1] | [2] | [3]

CC1(C(=O)O)CCCC2(C)C3CCC4CC3(CCC12)CC4C(=O)O (stereo not given)
inactive: [1] | [2] | [3]

C[C@@H]1C(=O)O[C@H]2[C@H]1CC[C@@]1(C)C(=O)C=C[C@@](C)(O)[C@H]21
inactive: [1] | [2] | [3]

NCCCCN(Cc1nc2ccccc2[nH]1)[C@H]1CCCc2cccnc21
inactive: [1] | [2] | [3]

C[C@@H](NC(=O)c1cc(C(=O)N[C@@H](Cc2ccccc2)[C@H](O)CNC2CC2)cc(N(C)S(C)(=O)=O)c1)c1ccccc1
inactive: [1] | [2] | [3]

C=C[C@H]1[C@H](O[C@@H]2O[C@H](CO)[C@@H](O)[C@H](OC(=O)/C=C/c3ccc(O)c(OC)c3)[C@H]2O)OC=C2C(=O)OCC[C@]21O
inactive: [1] | [2] | [3]
